From PubChem BioAssay (NCI)
About 83,000 compounds went through this panel and 20% of them were active in at least one assay; those are over-represented in the sample as a whole.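 Results are percent growth after 48 hours of single-concentration exposure. 100 means growth as in untreated cells, lower positive values show inhibition; negative values down to -100 show cell death.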 Activity calls are given as the source filed them. How the source made its calls: active means growth percent below 10; inactive means the rest.

Columns and labels:
Test in all cases: NCI-60 one-dose screen, 48 h (100 = growth as untreated, 0 = no growth, -100 = all killed)
Conditions in all cases: 10 µM unless noted
[1] = test system: OVCAR-8 ovarian
[2] = test system: OVCAR-5 ovarian
[3] = test system: OVCAR-4 ovarian
[4] = test system: SK-OV-3 ovarian
[5] = test system: IGROV1 ovarian
[6] = test system: OVCAR-3 ovarian
[7] = test system: HS 578T breast
[8] = test system: NCI/ADR-RES ovarian
[9] = test system: T-47D breast
[10] = test system: RPMI-8226 leukemia

Measured: growth

Clc1ccc(-c2nnc(COc3ccc(C4=NNC(c5ccco5)C4)cc3)o2)cc1 (stereo not drawn)
inactive: [1] 96.6% | [2] 95% | [3] 77% | [4] 98.2% | [5] 85.4% | [6] 91.3% | [7] 95.7% | [8] 72.6% | [9] 25.7%

O=C1N=c2ccccc2=C1c1sc(=Nc2ccccc2)n(Nc2ccccc2)c1O
inactive: [1] 105% | [2] 101% | [3] 43.5% | [5] 96.2% | [6] 110% | [7] 102% | [8] 108% | [9] 97.6%

COc1nc2c(c(=O)n1C)N=C1c3ccccc3C(=O)C1C(c1ccccc1)N2 (stereo not drawn)
inactive: [10] 92% | [1] 100% | [3] 92.8% | [5] 110% | [6] 74.9% | [7] 105% | [8] 73.3% | [9] 85.2%

O=C(NC1CCN(Cc2ccccc2)CC1)c1cc2nc(-c3ccc(Cl)s3)cc(C(F)(F)F)n2n1
inactive: [2] 93.2% | [3] 66.4% | [4] 92.6% | [5] 118% | [6] 89.9% | [7] 87.3% | [8] 94.4% | [9] 97.1%
active: [10] -18.4%

O=C(/C=C/c1ccc(C(F)(F)F)cc1)c1ccc(Nc2nc(NCCO)nc(N3CCOCC3)n2)cc1
active: [10] 2.35% | [6] -31.9%
inactive: [1] 28.5% | [3] 22.8% | [5] 25.4% | [7] 78.1% | [8] 74.7% | [9] 32.7%

COc1ccc2[nH]c(O)c(N=NC(=O)c3oc4ccccc4c3C)c2c1
active: [3] -52.8% | [5] 6.33% | [6] -65.5% | [9] -39.2%
inactive: [1] 37.8% | [2] 41.7% | [7] 25.5% | [8] 30.5%

CCOc1cc(Cl)c(C(C)NC(=O)c2cccc(OC)c2)cc1OCC (stereo not drawn)
inactive: [4] 35.4% | [5] 28.2% | [7] 18% | [9] 13.5%
active: [10] -6.93% | [1] -19.9% | [6] -82.5% | [8] 1.86%

CN1C(=O)N(C)C2C1NN=c1s/c(=C\c3c[nH]c4ccccc34)c(=O)n12 (stereo not drawn)
active: [6] 8.1%
inactive: [1] 24.1% | [2] 42.7% | [3] 103% | [5] 18.7% | [7] 18.7% | [8] 15.6% | [9] 82.6%

S=C1CCCC(=S)N1
inactive: [1] 105% | [2] 100% | [3] 104% | [4] 91.6% | [5] 107% | [6] 112% | [7] 99.8% | [8] 99.5%

CN1C(=O)N(C)C2C1NN=c1s/c(=C\c3ccc([N+](=O)[O-])cc3)c(=O)n12 (stereo not drawn)
inactive: [1] 81.1% | [2] 86.1% | [3] 82.2% | [5] 57.4% | [6] 22.7% | [7] 67.5% | [8] 61.5% | [9] 66.5%

O=C(NC1C(O)OC(CO)C(O)C1O)NS(=O)(=O)c1ccc(Cl)cc1 (stereo not drawn)
inactive: [1] 102% | [2] 99.7% | [3] 105% | [4] 105% | [5] 107% | [6] 112% | [7] 98.7% | [8] 105% | [9] 91.3%

COc1ccc(/C=C/C(=O)c2ccc(Nc3nc(NCCO)nc(Nc4ccc(Cl)cc4)n3)cc2)cc1
inactive: [1] 71.8% | [3] 62.6% | [5] 98% | [6] 73.1% | [7] 87.5% | [8] 83.2% | [9] 38%
active: [10] 8.06%

Cc1ccc2nc(NC(=O)CSC(=S)N3CCN(c4ccccc4)CC3)sc2c1
inactive: [10] 79.3% | [3] 92.7% | [4] 111% | [6] 104% | [7] 104% | [8] 88.2% | [9] 85.7%
active: [5] -4.12%

C=C[C@@H]1CCC/C=C/[C@@H]2C[C@H](O)C[C@H]2[C@H](O)/C=C/C(=O)O1
inactive: [10] 23.6% | [1] 21.4% | [3] 23.8% | [5] 11.8%
active: [6] -30.8% | [8] 1.8% | [9] -40.9%

CC(=S)NC(=O)C(=O)/C=C1/NC(=O)C(=O)S1
inactive: [1] 106% | [2] 107% | [3] 106% | [5] 109% | [6] 122% | [7] 107% | [8] 103% | [9] 107%

O=Nc1c(O)ccc2ccccc12.O=Nc1c(O)ccc2ccccc12.O=Nc1c([O-])ccc2ccccc12.[Fe+3]
inactive: [1] 98.4% | [2] 109% | [3] 104% | [4] 112% | [5] 91.1% | [6] 102% | [7] 113% | [8] 104% | [9] 104%

O=C(NCc1ccco1)C1CN(c2ccc(Cl)cc2)N(c2ccc(Cl)cc2)C1=O (stereo not drawn)
inactive: [10] 48% | [1] 66.4% | [3] 57.7% | [5] 46.3% | [7] 36.7% | [8] 24.3% | [9] 43.2%
active: [6] 3.64%

CCOC(=O)c1sc(-c2ccc(OS(=O)(=O)c3cccs3)c(C=O)c2)nc1C
inactive: [2] 33.1% | [7] 11.2% | [9] 19.1%
active: [1] -5.05% | [3] 4.5% | [5] -36.2% | [6] -9.03% | [8] -2.63%

CNCCNc1nc2ccccc2c2c(=O)c3cc(OC)ccc3sc12
active: [10] -17.2% | [6] -40.7% | [9] -33.6%
inactive: [1] 26.3% | [3] 29.7% | [5] 42.8% | [7] 56% | [8] 51.5%

CN1C(=O)N(C)C2(c3ccccc3)n3c(s/c(=C\c4ccccc4)c3=O)=NNC12c1ccccc1 (stereo not drawn)
inactive: [1] 96.8% | [2] 99.9% | [3] 100% | [5] 97.9% | [6] 103% | [7] 102% | [8] 88.3% | [9] 81.9%

O=C(CN1C=NC2C(N3CCOCC3)=NC=NC21)c1cccc2ccccc12 (stereo not drawn)
inactive: [1] 97% | [2] 92% | [3] 97.1% | [5] 90.8% | [6] 101% | [7] 102% | [8] 104% | [9] 90.7%

CN1C(=O)N(C)C2C1NN=c1s/c(=C\c3ccc(Cl)cc3Cl)c(=O)n12 (stereo not drawn)
active: [6] 3.93%
inactive: [1] 27.2% | [2] 32.5% | [3] 36.9% | [5] 16.4% | [7] 23% | [8] 14.9% | [9] 72.1%

O=C(CN1C=NC2C(N3CCOCC3)=NC=NC21)c1ccc(Br)cc1 (stereo not drawn)
inactive: [1] 100% | [2] 99% | [3] 97% | [5] 95.6% | [6] 108% | [7] 102% | [8] 103% | [9] 101%

CCOC(=O)c1sc(-c2ccc(OS(=O)(=O)c3ccc(Br)s3)c(C=O)c2)nc1C
active: [1] 3.64% | [3] 7.2% | [5] 3.38% | [6] -1.81% | [8] -8.08%
inactive: [2] 61.2% | [4] 97.2% | [7] 27.6% | [9] 30.8%

COc1cc(/C=C2\CCC/C(=C\c3cc(CN4CCOCC4)c(O)c(OC)c3)C2=O)cc(CN2CCOCC2)c1O
inactive: [10] 19.9% | [1] 19% | [3] 36.1% | [5] 50.7% | [6] 19.4% | [7] 55.1% | [8] 23.3% | [9] 63.3%

O=C(/C=C/c1ccccc1)c1ccc(Nc2nc(NCCO)nc(Nc3ccc(Cl)cc3)n2)cc1
active: [10] 9.69%
inactive: [1] 89.1% | [3] 73.4% | [5] 97.3% | [6] 59.9% | [8] 91.7% | [9] 62.7%

COC(=O)[C@@H]1CCCN1C(=O)[C@H]1CCCN1C(=O)[C@@H](Cc1c[nH]c2ccccc12)NC(=S)Nc1cc(C(F)(F)F)cc(C(F)(F)F)c1
inactive: [1] 61.3% | [2] 60.1% | [3] 47.2% | [4] 69.6% | [5] 29.2% | [6] 47% | [8] 67.1% | [9] 37.3%

CN=c1ccc2nc3ccc(N)cc3sc-2c1
active: [1] 2.77% | [3] -11.2% | [8] 5.34%
inactive: [2] 24.6% | [4] 30.1% | [5] 22.3% | [6] 10.8% | [7] 59% | [9] 20.1%

CCOC(=O)CSc1c(-c2ccccc2)c2cc(Cl)ccc2[nH]c1=O
inactive: [1] 115% | [2] 105% | [3] 89.1% | [4] 107% | [5] 99.1% | [6] 106% | [7] 84.2% | [8] 84.3% | [9] 98.1%

NS(=O)(=O)c1ccc(CCN=C=S)cc1
active: [6] -18.6%
inactive: [1] 30.1% | [3] 42.8% | [4] 122% | [5] 25.6% | [8] 83.6%

CCCSC1=NC2C(N(CC)C(=O)N2CC)N1/N=C/C=C/c1ccccc1[N+](=O)[O-] (stereo not drawn)
active: [6] -15.8%
inactive: [1] 33.7% | [2] 48% | [3] 39.9% | [5] 29.9% | [7] 18.5% | [8] 13.4% | [9] 64.1%

COC(=O)[C@H]1CCCN1C(=O)[C@H]1CCCN1C(=O)[C@H](Cc1c[nH]c2ccccc12)NC(=S)Nc1cc(C(F)(F)F)cc(C(F)(F)F)c1
inactive: [1] 68.5% | [2] 71.1% | [3] 62% | [5] 44.6% | [6] 63.7% | [7] 44.8% | [8] 93.2% | [9] 56.5%

O=C(CSc1ncccc1C(=O)O)Nc1ccc(Oc2ccccc2)cc1
inactive: [1] 103% | [2] 108% | [3] 89.4% | [4] 100% | [5] 104% | [6] 109% | [7] 92% | [8] 100% | [9] 103%

COc1ccc(-c2nnc(COc3ccc(C(=O)/C=C/c4ccco4)cc3)o2)cc1
inactive: [1] 73.9% | [2] 97.7% | [3] 67.9% | [4] 92.8% | [5] 87.6% | [6] 64.1% | [8] 89.2% | [9] 80.6%

CCOC(=O)C(CC(=O)O)=C(C(=O)OCC)C(=O)OCC
inactive: [1] 99.9% | [2] 109% | [3] 90.2% | [4] 110% | [5] 111% | [6] 111% | [7] 107% | [8] 112% | [9] 100%

O=CCCCC(O)C=O (stereo not drawn)
inactive: [1] 106% | [2] 106% | [3] 103% | [4] 104% | [5] 108% | [6] 109% | [7] 98.1% | [8] 99.2% | [9] 95.9%

COc1ccc(CSc2nnc(SCC(=O)Nc3ccc(Cl)cc3)s2)cc1
inactive: [1] 84.4% | [2] 90.6% | [3] 84.7% | [4] 103% | [5] 63.6% | [6] 91.2% | [7] 75.6% | [8] 47.6% | [9] 67.2%
